Measurements reported in PubChem BioAssay (Tox21).
Values joined by “and” are separate entries in the source; they are usually repeats but may differ in a detail not shown here. Equal values may be shown once. Results filed as inconclusive are left out. Entries that show only a call come without a potency. The source holds several records for some structures; these can differ, active in one and inactive in another. Active and inactive are the calls of the source. Unless noted, calls follow the shape of the dose curve; as a rule, active = well fitted curve in the direction sought with a large enough effect in the repeat runs; inconclusive = weak or mixed curves; inactive = no such curve, though single readings can be large; an effect the other way counts as inactive or inconclusive.

What was measured:
[1] = qHTS assay to identify small molecule antagonists of the glucocorticoid receptor (GR) signaling pathway - cell viability counter screen (AID 720693); also: nearly all actives have a fitted effect of over 55% in size; also: potency is read from the fitted curve at half-maximal effect
[2] = qHTS assay for identifying genotoxic compounds that show differential cytotoxicity against isogenic chicken DT40 cell lines with known DNA damage response pathways - wild type cell line (AID 743012); also: nearly all actives have a fitted effect of over 60% in size; also: potency is read from the fitted curve at half-maximal effect
How it was run: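 Quantitative HTS on parental DT40 cells: 40 h compound treatment at 37 C/5% CO2, with viability then determined by CellTiter-Glo luminescence. Values serve as the DNA repair-proficient reference for differential cytotoxicity.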

[3] = qHTS assay for identifying genotoxic compounds that show differential cytotoxicity against isogenic chicken DT40 cell lines with known DNA damage response pathways - Rev3 mutant cell line (AID 743014); also: nearly all actives have a fitted effect of over 55% in size; also: potency is read from the fitted curve at half-maximal effect
[4] = qHTS assay for identifying genotoxic compounds that show differential cytotoxicity against isogenic chicken DT40 cell lines with known DNA damage response pathways - Rad54/Ku70 mutant cell line (AID 743015); also: nearly all actives have a fitted effect of over 60% in size; also: potency is read from the fitted curve at half-maximal effect
[5] = qHTS assay to identify small molecule antagonists of the androgen receptor (AR) signaling pathway - cell viability counter screen (AID 743033; also: nearly all actives have a fitted effect of over 45% in size; also: potency is read from the fitted curve at half-maximal effect)
[6] = qHTS assay to identify small molecule antagonists of the androgen receptor (AR) signaling pathway using the MDA cell line - cell viability counter screen (AID 743041; also: nearly all actives have a fitted effect of over 45% in size; also: potency is read from the fitted curve at half-maximal effect)
How it was run: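 Viability counter screen run alongside the AR antagonist reporter: cells seeded 5 h before compound, R1881 added, 16 h incubation at 37C without CO2, fluorescent CellTiter-Fluor signal quantified.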

[7] = qHTS assay to identify small molecule antagonists of the thyroid receptor (TR) signaling pathway - cell viability counter screen (AID 743064); also: nearly all actives have a fitted effect of over 50% in size; also: potency is read from the fitted curve at half-maximal effect
How it was run: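 Rat GH3 pituitary tumor cells stably expressing two TR response elements driving luciferase were plated, rested 4 h, then dosed with library compounds and T3 (1 nM final). After 23.5 h at 37 °C, CellTiter-Fluor was added for 30 min and fluorescence recorded.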

[8] = target: Androgen receptor (Homo sapiens) (UniProt P10275); experiment: qHTS assay to identify small molecule antagonists of the androgen receptor (AR) signaling pathway (AID 743035; active = well fitted inhibition curve with a large enough effect in the signal ratio in the repeat runs, not every such curve was filed as active; the % refers to the signal ratio)
Chain of Androgen receptor (Homo sapiens) (P10275 whole entry, looked up): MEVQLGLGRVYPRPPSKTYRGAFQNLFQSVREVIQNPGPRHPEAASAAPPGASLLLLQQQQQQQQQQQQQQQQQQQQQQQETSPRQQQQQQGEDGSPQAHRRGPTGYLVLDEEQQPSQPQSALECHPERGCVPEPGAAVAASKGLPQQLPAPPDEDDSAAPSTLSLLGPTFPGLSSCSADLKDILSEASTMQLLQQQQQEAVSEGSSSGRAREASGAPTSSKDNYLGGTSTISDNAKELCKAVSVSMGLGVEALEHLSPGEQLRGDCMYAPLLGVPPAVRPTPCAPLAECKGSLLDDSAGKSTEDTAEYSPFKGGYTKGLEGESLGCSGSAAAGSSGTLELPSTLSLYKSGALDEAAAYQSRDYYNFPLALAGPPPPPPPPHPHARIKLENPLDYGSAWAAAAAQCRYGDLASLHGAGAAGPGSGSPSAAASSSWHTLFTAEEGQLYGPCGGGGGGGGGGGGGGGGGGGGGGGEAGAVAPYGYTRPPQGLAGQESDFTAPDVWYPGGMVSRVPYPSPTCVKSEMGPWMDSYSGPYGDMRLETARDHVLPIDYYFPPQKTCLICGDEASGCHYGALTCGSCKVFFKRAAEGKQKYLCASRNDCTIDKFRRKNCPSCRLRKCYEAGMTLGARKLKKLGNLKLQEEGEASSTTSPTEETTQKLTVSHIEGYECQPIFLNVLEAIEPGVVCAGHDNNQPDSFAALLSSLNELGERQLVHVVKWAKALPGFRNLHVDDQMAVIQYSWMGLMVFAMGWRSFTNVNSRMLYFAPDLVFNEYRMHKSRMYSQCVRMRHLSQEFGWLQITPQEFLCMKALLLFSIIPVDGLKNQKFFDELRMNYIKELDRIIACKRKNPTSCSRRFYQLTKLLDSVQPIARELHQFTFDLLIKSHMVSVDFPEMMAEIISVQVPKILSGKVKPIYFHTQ
How it was run: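 Cell line: GeneBLAzer AR-UAS-bla GripTite (HEK293). Stimulus: R1881 added after compound. Exposure: 16 h, 37C, 5% CO2. Readout: LiveBLAzer B/G FRET fluorescence after 2 h at room temperature.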

[9] = target: Androgen receptor (Homo sapiens) (UniProt P10275); experiment: qHTS assay to identify small molecule agonists of the androgen receptor (AR) signaling pathway (AID 743036; active = well fitted activation curve with a large enough effect in the signal ratio in the repeat runs, with a control signal flat, not every such curve was filed as active; the % refers to the signal ratio)
How it was run: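 Quantitative HTS of the Tox21 10K library in HEK293 cells bearing a stably integrated UAS-controlled beta-lactamase reporter. Compound exposure lasted 16 h at 37C. Reporter activity was detected by FRET substrate fluorescence after 2 h at room temperature.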

[10] = target: Androgen receptor (Homo sapiens) (UniProt P10275); experiment: qHTS assay to identify small molecule antagonists of the androgen receptor (AR) signaling pathway using the MDA cell line (AID 743042; also: nearly all actives have a fitted effect of over 55% in size)
How it was run: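 MDA-kb2 cells (human breast carcinoma, stably carrying an MMTV-luciferase reporter responsive to AR and GR) were plated at 3,000 cells/well and preincubated 5 hr at 37C, then given compound plus R1881 agonist for 16 h. ONE-Glo luminescence was read.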

| Structure (SMILES) | Potency [1] | Potency [2] | Potency [3] | Potency [4] | Potency [5] | Potency [6] | Potency [7] | Potency [8] | Potency [9] | Potency [10] |
| --- | --- | --- | --- | --- | --- | --- | --- | --- | --- | --- |
| O=C(O)[C@H](O)[C@@H](O)[C@H](O[C@@H]1O[C@H](CO)[C@H](O)[C@H](O)[C@H]1O)[C@H](O)CO | inactive | inactive | inactive | inactive | inactive | inactive | inactive |  |  |  |
| Cc1ccc(C(=O)O)cc1 | inactive | inactive | inactive | inactive | inactive | inactive | inactive |  |  |  |
| [Cu+] | inactive | 54.5 µM (active) | 54.5 µM (active) | 30.6 µM (active) | inactive | inactive | inactive |  |  |  |
| COc1cc(/C=C/c2ccccc2)oc(=O)c1 | inactive | inactive | inactive | inactive | inactive | inactive | inactive |  |  |  |
| C#CC1(O)CC[C@H]2[C@@H]3CCC4=CCCC[C@@H]4[C@H]3CC[C@@]21C (some centres undefined) | inactive | 11.4 µM (active) and 13.7 µM (active) | 11.4 µM (active) and 7.7 µM (active) | 11.4 µM (active) and 15.4 µM (active) | inactive | inactive | 30.6 µM (active) |  |  |  |
| CN1CCCCC1CCN1c2ccccc2Sc2ccc(S(C)=O)cc21 (centres undefined) | inactive | 29.8 µM (active) | 29.8 µM (active) | 29.8 µM (active) | inactive | inactive | inactive and 13.3 µM (active) |  |  |  |
| COc1cccc2c1C(=O)c1c(O)c3c(c(O)c1C2=O)C[C@@](O)(C(C)=O)C[C@@H]3O[C@H]1C[C@H](N)[C@H](O)[C@H](C)O1 | 7.56 µM (active) and 2.2 µM (active) | 23.7 nM (active) and 21.8 nM (active) | 37.6 nM (active) and 12.3 nM (active) | 10.6 nM (active) and 2.4 nM (active) | 22 µM (active) | 54.8 µM (active) | 1.06 µM (active) and 218 nM (active) |  |  |  |
| C[C@@H](O)[C@H](N)C(=O)O | inactive | inactive | inactive | inactive | inactive | inactive | inactive |  |  |  |
| C=CC(C)(CCC=C(C)C)OC=O (centres undefined) | inactive | inactive | 24.3 µM (active) | 54.5 µM (active) | inactive | inactive | inactive |  |  |  |
| O=C(Oc1ccccc1)Oc1ccccc1 | inactive | inactive | inactive | inactive | inactive | inactive | inactive |  |  |  |
| c1ccc(C(O[C@@H]2CCCN(CCc3ccc4c(c3)OCO4)C2)c2ccccc2)cc1 | inactive | 38.6 µM (active) | 30.6 µM (active) | 30.6 µM (active) | inactive | inactive | 24.3 µM (active) |  |  |  |
| CCCCCCCCCCCCCC[N+](C)(C)Cc1ccccc1 | 21.3 µM (active) and 24.9 µM (active) | 473 nM (active) and 621 nM (active) | 750 nM (active) and 493 nM (active) | 750 nM (active) and 493 nM (active) | 23.9 µM (active) and 7.03 µM (active) | 49.3 µM (active) | 11.9 µM (active) and 13.9 µM (active) |  |  |  |
| C=C(C)c1cccc(C(=C)C)c1 | inactive | inactive | inactive | inactive | inactive | inactive | inactive |  |  |  |
| O=[N+]([O-])c1cccc(C(F)(F)F)c1 | inactive | inactive | inactive | inactive | inactive | inactive | inactive |  |  |  |
| CCCCC(CC)COC(=O)CCCCC(=O)OCc1ccccc1 (centres undefined) | inactive | inactive | inactive | inactive | inactive | inactive | inactive |  |  |  |
| O=C(O)CCN(C1(C(=O)NO)CCCC1)S(=O)(=O)c1ccc(Oc2ccc(F)cc2)cc1 | inactive | inactive | inactive | inactive | inactive | inactive | inactive |  |  |  |
| OC[C@@H](O)[C@@H](O)CO | inactive | inactive | inactive | inactive | inactive | inactive | inactive |  |  |  |
| COc1ccc(NC(=O)CC(C)=O)cc1 | inactive | inactive | inactive | inactive | inactive | inactive | inactive |  |  |  |
| Cc1c(C)c2c(c(C)c1O)CC[C@@](C)(CCC[C@H](C)CCC[C@H](C)CCCC(C)C)O2 | inactive | inactive | inactive | inactive | inactive | inactive | inactive |  |  |  |

| Structure (SMILES) | Potency [1] | Potency [2] | Potency [3] | Potency [4] | Potency [5] | Potency [6] | Potency [7] | Potency [8] | Potency [9] | Potency [10] |
| --- | --- | --- | --- | --- | --- | --- | --- | --- | --- | --- |
| CC(=O)Oc1cc2c(s1)CCN(C(C(=O)C1CC1)c1ccccc1F)C2 (centres undefined) | inactive | inactive | inactive | inactive | inactive | inactive | inactive |  |  |  |
| CC(C(=O)O)c1ccc2c(c1)[nH]c1ccc(Cl)cc12 (centres undefined) | inactive | inactive | inactive | inactive | inactive | inactive | inactive |  |  |  |
| O=C(O)c1cc(-c2ccc(F)cc2F)ccc1O | inactive | inactive | inactive | inactive | inactive | inactive | inactive |  |  |  |
| Cc1nc(-c2ccc(Cl)cc2)oc1COC(C)(C)C(=O)O | inactive | inactive | inactive | inactive | inactive | inactive | inactive |  |  |  |
| CCCCCCCCCCCCCCCC[N+](C)(C)CC | 13.4 µM (active) and 17.4 µM (active) | 376 nM (active) and 866 nM (active) | 422 nM (active) and 866 nM (active) | 473 nM (active) and 866 nM (active) | 9.52 µM (active) and 21.9 µM (active) | 18.8 µM (active) and 43.4 µM (active) | 5.96 µM (active) and 15.4 µM (active) |  |  |  |
| O=C(O)c1cc(=O)c2ccccc2o1 | inactive | inactive | inactive | inactive | inactive | inactive | inactive |  |  |  |
| CCCCC/C=C\C/C=C\CCCCCCCC(=O)O | inactive | inactive | inactive | inactive and 54.5 µM (active) | inactive | inactive | inactive |  |  |  |
| CCc1ccc(Br)cc1 | inactive | inactive | inactive | inactive | inactive | inactive | inactive |  |  |  |
| CC1(C)CCC[C@]2(C)[C@H]3CCO[C@]3(C)CC[C@@H]12 | inactive | inactive | inactive | inactive | inactive | inactive | inactive |  |  |  |
| CCC(=O)OC(=O)CC | inactive | inactive | inactive | inactive | inactive | inactive | inactive |  |  |  |
| CC(C)(c1cc(Br)c(OCC(Br)CBr)c(Br)c1)c1cc(Br)c(OCC(Br)CBr)c(Br)c1 (centres undefined) | inactive | inactive | inactive | inactive | inactive | inactive | inactive |  |  |  |
| COC(C)=O | inactive | inactive | inactive | inactive | inactive | inactive | inactive |  |  |  |
| Cc1ccc(O)c(O)c1 | 53.4 µM (active) | 16.7 µM (active) | 13.3 µM (active) | 21.1 µM (active) | inactive | inactive | 29.8 µM (active) |  |  |  |
| CC[N+](CC)(CC)CCOC(=O)C(C1CCCC1)C1CCCC1 | inactive | 5.31 µM (active) | 11.9 µM (active) | 8.41 µM (active) | inactive | inactive | inactive |  |  |  |
| CCCCC(CC)CN1CN(CC(CC)CCCC)CC(C)(N)C1 (centres undefined) | inactive | 10.1 µM (active) | 12.7 µM (active) |  | inactive | inactive |  | inactive | inactive | inactive |
| Cc1ccc(O)c(N)c1 | inactive | 54.5 µM (active) | 54.5 µM (active) | 61.2 µM (active) | inactive |  | 30.7 µM (active) |  |  |  |
| CCOc1ccc2ccccc2c1C(=O)N[C@@H]1C(=O)N2[C@@H]1SC(C)(C)[C@@H]2C(=O)O | inactive | inactive | inactive | inactive |  | inactive | inactive | inactive |  | inactive |
| CCCC(=O)OCCc1ccccc1 | inactive | inactive | inactive |  | inactive | inactive | inactive |  |  |  |
